PNC assembly inh = inhibitors of perinucleolar compartment assembly; 140,000 compounds, 3.1% hits; AID 2417; PC3M PTB-GFP, PNC prevalence imaging, 16 h; stronger effect = lower value; activity change (PNC), negative = inhibition, % at 10 µM;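 active means readout at or below -70, meaning at least 70% loss of cells showing the perinucleolar compartment, a nuclear body marking cancer cells; inconclusive means readout between -30 and a set limit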;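 further: plate controls were DMSO wells for no effect and camptothecin positive control wells for full effect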
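Read-out is percentage of cells bearing a perinucleolar compartment, from automated 20x imaging of fixed, Hoechst-stained PC3M PTB-GFP cells. Cells were seeded 4 h, then exposed 16 h to compound (23 nl of library stock) in duplicate plates.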
HPGD inh = inhibitors of human 15-hydroxyprostaglandin dehydrogenase (HPGD); P15428; purified HPGD, NADH fluorescence kinetic, PGE2 substrate; Potency, µM, for inactives: at the highest dose activity change, negative = inhibition, actives largely listed as inhibitors; 150,000 compounds, 4.3% hits; further: potency means the concentration at half of the fitted maximal effect
Target sequence (P15428 whole entry, looked up): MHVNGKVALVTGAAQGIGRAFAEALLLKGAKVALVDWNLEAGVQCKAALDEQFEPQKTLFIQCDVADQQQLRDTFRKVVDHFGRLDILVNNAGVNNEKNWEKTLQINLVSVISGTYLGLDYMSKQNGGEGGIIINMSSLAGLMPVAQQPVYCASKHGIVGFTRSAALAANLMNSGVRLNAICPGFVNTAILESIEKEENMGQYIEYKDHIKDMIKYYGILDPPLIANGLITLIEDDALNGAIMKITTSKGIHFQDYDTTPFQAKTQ
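20 nM HPGD preincubated 15 min at room temperature with compound in 50 mM Tris-HCl pH 8, 0.01% Tween 20. Started with 1 mM NAD+ and 30 uM prostaglandin E2; NADH fluorescence (360/450 nm) read 5 times over 30-s intervals, last minus first.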
ALDH1A1 block = ALDH1A1 (human) enzyme inhibition; P00352; Purified ALDH1A1, NADH fluorescence, propionaldehyde substrate; Potency, µM (highest dose often 75.3 µM), without a hit: at the top dose activity, negative = inhibition, usual class: inhibitors; 220,000 compounds, 7.3% hits; AID 1030;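 further: potency means the concentration at half of the fitted maximal effect; plate controls were no enzyme wells and a reference inhibitor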
* marks the source's active call; other numbers are inactive results; ? = inconclusive; nt = no result given; [ ] = dose if it differs, or a comment. In the library only some 11% were active in any assay of this set; here they are far more common. Unless noted, the call rests on the fitted dose curve; in most records, active means well fitted inhibition curve with a large enough effect (not every such curve was filed as active); inconclusive means small, poorly fitted or top-dose-only effect, or another doubt; inactive means no such curve, though single readings can be large or run the other way. Unless noted, on the % scale 0 is the no-effect control and ±100 the full control effect.

SMILES	PNC assembly inh	HPGD inh	ALDH1A1 block
CCOC(=O)c1c(NC(=O)c2cccs2)sc(C(=O)N(C)C)c1C	53	16µM*	22µM*
O=C(CSc1nnnn1C1CCCC1)N1CCN(C(=O)c2ccco2)CC1	42	-2%	14µM*
COc1ccc(NS(=O)(=O)c2ccc3nc(COc4ccc5ccccc5c4)[nH]c3c2)cc1	?	nt	-5%
COc1ccc(C(=O)N2CCC3(CCN(Cc4nccs4)CC3)CC2)cc1	nt	-7%	-2%
COc1ccc(NC(=O)c2cc3c(s2)CCC(C)C3)cc1S(=O)(=O)N1CCOCC1 (stereo not given)	?	-12%	16µM*
O=C1COc2ccc(C(=O)CCl)cc2N1	nt	nt	0.11µM*
COc1cccc(Cn2c(=O)c(-c3ccc(F)c(F)c3)nc3cncnc32)c1	nt	-21%	9%
CC(C)(C)SCCNC(=O)Nc1ccccc1	-2	-14%	-6%
c1ccc2c(CC3NCCN3)cccc2c1	nt	-5%	-1%[13.5 µM]
O=C(COc1ccccc1Cl)Nc1ccc2c(c1)OCCO2	14	-17%	3%
COC(=O)c1ccc(C=O)cc1	nt	-11%	8.9µM*
O=C(c1cccc(F)c1)N1CCC2(CCCN(C(c3ccccc3)c3ccccc3)C2)CC1	nt	-7%	?
CCC(CC)c1nnc(NC(=O)[C@@H](NC(=O)c2cccc(C)c2)C(C)C)s1	-97*	-10%	-8%
COCCN1C(=O)/C(=C/c2ccc(OCc3ccc(C(=O)O)cc3)c(OC)c2)SC1=Nc1ccccc1	39	-8%	1.1µM*
Cc1ccc(S(=O)(=O)N(CC(=O)NC2CCCC2)c2cccc(C)c2)cc1	5	-16%	?
CCCCCCCC1=Cc2ccc(F)cc2C(C(C(C)=O)C(=O)OC)N1C(=O)OC (stereo not given)	nt	-5%	14%
CC(/C=C/C(=O)c1ccc(C)cc1)=C\c1ccccc1	-1	-15%	-7%
CCC(Oc1ccccc1)C(=O)Nc1cc(C)on1 (stereo not given)	-17	1%	3%
CCCCNc1nc(SC)nc2nc[nH]c12	nt	-3%	6%[13.5 µM]
CCOC(=O)C/C(N)=N/NC(=O)c1ccc(Cl)cc1Cl	nt	nt	2%
Cc1ccc(C)n1-c1ccccc1N1CCCCC1	nt	nt	3%
COCCN1Cc2cccc(C(=O)Nc3cc(C)cc(C)c3)c2C1=O	-85*	-26%	?
O=C(CNC(=O)c1ccc(Oc2ccccc2)cc1)OCc1ccc(Br)cc1	23	-9%	1%
CCC1SC(N)=NC1=O (stereo not given)	-90*	-11%	11%
COc1ccc(NC(=S)Nc2cccc(S(=O)(=O)N3CCCCC3)c2)cc1	35	-16%	?
SMILES	PNC assembly inh	HPGD inh	ALDH1A1 block
Cc1cc2ccccc2c(=O)n1CC(=O)N1CCN(c2cccc(Cl)c2)CC1	1	-16%	-1%
Cc1c(/C=C/C(=O)c2ccc(C(C)C)cc2)cnn1C	nt	nt	-2%
O=C(Nc1ncc(Cc2ccccc2Cl)s1)c1ccc(-c2cccc([N+](=O)[O-])c2)o1	12	nt	-10%
COc1cccc(-n2nnc3c(=O)n(CC(=O)N4CCC(C)CC4)cnc32)c1	98	?	-12%
Cc1csc(NC(=O)[C@@H]2CCCN2C(=O)c2cccs2)n1	nt	nt	5%
Clc1ccc(Nc2ncn[nH]2)c(Cl)c1	nt	nt	-5%
COc1cc(NC(=S)N2CCN(CCO)CC2)c(OC)cc1Cl	nt	nt	5%
COc1cccc(C2CC(=O)N3CN(c4ccccc4F)CSC3=C2C#N)c1 (stereo not given)	-28	?	25µM*
CCCc1cc(C(=O)Nc2sc(C)c(CC)c2C#N)no1	9	-26%	28µM*
CC1c2nc3ccccc3n2C(CC(=O)NC2CC2)C(=O)N1Cc1ccccc1 (stereo not given)	nt	nt	12%
C=CCNC(=S)Nc1ccc(N(C)C)cc1	nt	nt	0%
CC(=O)Nc1c(C)ccc(S(N)(=O)=O)c1C	nt	nt	20%
O=C(c1ccccc1)c1ccccc1N1C(=O)C=CC1=O	nt	nt	3.2µM*
O=C(CCC(=O)N1CCN(C(=O)c2ccco2)CC1)c1ccc(F)cc1	nt	nt	0%
COc1ccc(C2=NOC(C(=O)NCc3ccc(F)cc3)C2)cc1OC (stereo not given)	-96*	-8%	6%
CCO[C@@H]1OC(C(=O)O)=C[C@H](C2CC2)[C@H]1CCCO	nt	nt	8%
CCOC(=O)c1c(N)sc(C(=O)Nc2ccccc2)c1C	nt	nt	10µM*
O=C(CSc1nc(-c2ccco2)cc(C(F)(F)F)n1)Nc1ccc2c(c1)CCC2	4	-20%	2%
CS(=O)(=O)N(Cc1ccccc1)c1ccc(C(=O)Nc2cccnc2)cc1	-100*	-15%	15%
O=C(c1cccc(S(=O)(=O)NCc2ccccc2)c1)N1CCCC1	nt	nt	2%
COCCNC(=O)/C(C#N)=C/c1cc(C(C)C)c(OC)cc1C	nt	nt	-12%
CCn1c(C)cc(/C=C2\NC(=O)N(CC(=O)Nc3ccc(F)cc3)C2=O)c1C	nt	nt	6%
NC(=O)CC[C@H](NC(=O)c1ccc(F)cc1)C(=O)OCC(=O)Nc1ccc(N2CCOCC2)cc1	-11	-6%	11µM*
CCOc1ccc(C(=O)CCNC(Cc2cnc[nH]2)C(=O)O)cc1 (stereo not given)	21	-3%	1.6µM*
O=C(N/N=C/c1ccc(O)cc1O)c1cc(-c2ccccc2)n[nH]1	nt	-24%	?
SMILES	PNC assembly inh	HPGD inh	ALDH1A1 block
Cc1nn(-c2ccccc2)c(N)c1Sc1ccc([N+](=O)[O-])cc1	?	20µM*	1.4µM*
COc1ccc(-n2nnc3c(SCC(=O)c4ccccc4)ncnc32)cc1	-11	?	?
Cc1ccc(NCCC(=O)c2cccs2)cc1Cl	13	-7%	2.5µM*
C=CCOc1nc2c(c(=O)n(C)c(=O)n2C)n1C	-1	-10%	9%
O=S(=O)(c1cccc(C(F)(F)F)c1)N(CCCN1CCOCC1)Cc1cccs1	?	-4%	13µM*
Nn1cc(-c2ccccc2)nc1SCC(=O)NCCc1ccccc1	nt	nt	3.2µM*
CCNC(=O)c1c(NC(=O)C2COc3ccccc3O2)sc2c1CCCC2 (stereo not given)	?	-4%	7%
CCCc1c(C)nn(-c2ncccc2[N+](=O)[O-])c1C	nt	nt	-11%
Cc1ccccc1Cc1ccc(Cl)nn1	nt	nt	0%
Clc1ccc(Cl)c(OCCCCNCc2ccccc2)c1	23	3%	-10%
Cc1ccc(C(C(=O)NC(C)(C)C)N(Cc2cccnc2)C(=O)C(=O)NC2CCCCC2)o1 (stereo not given)	nt	nt	-11%
CCC(C)NC(=O)CSc1ccc(Cl)cc1 (stereo not given)	-13	-17%	1%
CC(C)Cn1c(C(C)C)nc([N+](=O)[O-])c1S(=O)(=O)c1ccc(F)cc1	37	-10%	-7%
CCCNC(=O)c1ccc(CN2CCc3ccccc3C2)cc1	-21	-28%	-3%
COc1ccc(S(=O)(=O)N2CCCCC2)cc1NS(=O)(=O)c1cc(Cl)ccc1Cl	?	3%	2.2µM*
O=C(CCS(=O)(=O)c1ccc(Br)s1)Nc1ccccc1Br	nt	nt	-8%
COc1ccc(C2N(c3cc(Cl)ccc3OC)C(=O)C3CCCN32)c(OC)c1 (stereo not given)	3	-5%	?
COc1ccc(/C=N/NC(=O)c2nn(-c3ccc(Cl)cc3)c(=O)c3c(N)scc23)cc1	56	11µM*	6.3µM*
O=C(c1ccc(CN2CCc3ccccc3C2)cc1)N1CCCCC1	-16	2.5µM*	?

Screening results deposited in PubChem by National Center for Advancing Translational Sciences (NCATS).
